{"source": "PubChem BioAssay AID1649", "about": "(The Scripps Research Institute Molecular Screening Center, 2009)", "experiment": "NPY-Y2 potentiators or agonists, counter-screen for NPY-Y1 potentiator project, cell-based, fluorescence (AID 1649)", "conditions": "HEK293-CNG cells, membrane-potential fluorescence (FLIPR), 1536-well; at 3.6 µM; hits give high values", "note": "The other results are listed elsewhere or left out. Unmarked numbers belong to inactive results. Rule as the data show it: active = activation above about 33%; inactive = the rest.", "data": [{"compound": "Cc1nn(Cc2ccccc2Cl)c(Cl)c1C(=O)OC(C(=O)NC(N)=O)C(C)C", "note": "(configuration not stated)", "values": [{"measurement": "activation", "result": 23.6, "unit": "%"}]}, {"compound": "CSC1=NP(=S)(SC)N(C)c2nc3n(c21)CCC3", "note": "(configuration not stated)", "values": [{"measurement": "activation", "result": 3.63, "unit": "%"}]}]}
